Assay [1] is described as follows: qHTS drug screen for cell cycle checkpoint inhibitors in PARPi-resistant BRCA-mutant ovarian cancer cell lines. (AID 1963452; calls by dose curve; also: potency is read from the fitted curve at half-maximal effect). As to conditions: PEO1/OlaR viability, CellTiter-Glo luminescence, 96 h; for Z-AUC: stronger effect = lower value. The gist of the method:
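PEO1, PEO4 and PEO1/OlaR ovarian cancer cells, 600 per well, exposed 96 h at 37C to a dilution series. Viability read by CellTiter-Glo luminescence, normalized to DMSO and empty wells; activity summarized as Z-AUC.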
Background: qHTS replaces the single test concentration by a dilution series.

In assay [2] the target is Cytochrome P450 2D6 (Homo sapiens) (UniProt P10635). The assay can be described thus: qHTS for inhibitors of CYP2D6 against the NCATS DSHEA and TCM libraries (AID 1919972). Also: % is scaled to controls: 0 for no effect and ±100 for the full control effect. The conditions noted are these: CYP2D6 enzymatic inhibition, luminescence qHTS; series mostly up to 34.1 µM. The method in brief:
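CYP2D6 enzyme with pro-luciferin substrate in manufacturer buffer (typically 100 mM KPO4), preincubated 15 min RT with substances (most at 19.5 nM upward); NADPH regeneration system (1x) started 30–45 min RT reaction; P450-Glo luminescence read after 30 min; quinidine as intraplate control.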

For assay [3], the target named is Cytochrome P450 2C9 (Homo sapiens) (UniProt P11712). As to the kind of experiment: qHTS for inhibitors of CYP2C9 against the NCATS DSHEA and TCM libraries (AID 1919973).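 Also: luminogenic pro-luciferin CYP2C9 substrate turned into luciferin with NADPH regeneration; % is scaled to controls: 0 for no effect and ±100 for the full control effect.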 As to conditions: recombinant CYP2C9 enzyme activity, luminescence; series mostly up to 34.1 µM. The gist of the method:
(§1)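 Concentration-response screening with isoform-matched pro-luciferin substrates. The CYP reaction was initiated by NADPH regenerating solution and ran 30-45 min in darkness at room temperature.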

Assay [4] concerns the target Cytochrome P450 2C19 (Homo sapiens) (UniProt P33261). The assay can be described thus: qHTS for inhibitors of CYP2C19 against the NCATS DSHEA and TCM libraries (AID 1919974).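 Also: luminescence from luciferin released by CYP2C19 oxidation of a pro-luciferin substrate; % is scaled to controls: 0 for no effect and ±100 for the full control effect.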 The conditions noted are these: CYP2C19 enzyme inhibition, luminescence qHTS; series mostly up to 34.1 µM. The method in brief:
as §1

Assay [5] is described as follows: KB-3-1 P-gp reporter qHTS against the NCATS DSHEA and TCM libraries (AID 1919975). Also: 0% is about no effect. As to conditions: KB-3-1 parental cells, CellTiter-Glo luminescence viability, 72 h; series mostly up to 26.1 µM. The method in brief:
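CellTiter-Glo luminescence viability readout; KB-3-1 parental cells, 500/well, attached ~4 h, then compound for ~72 h, 37C, 5% CO2. Bortezomib intraplate control.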

The target in assay [6] is Cytochrome P450 1A2 (Homo sapiens) (UniProt P05177). The assay can be described thus: qHTS for inhibitors of CYPIA2 against the NCATS DSHEA and TCM libraries (AID 1919976).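 Also: light from luciferin formed by CYP1A2 from a pro-luciferin substrate; % is scaled to controls: 0 for no effect and ±100 for the full control effect.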 The conditions noted are these: recombinant CYP1A2 enzyme activity, luminescence; series mostly up to 37 µM. The method in brief: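 Enzyme and pro-luciferin substrate, or substrate alone as no-enzyme background, are pre-incubated with test samples for 15 min at room temperature. NADPH regeneration system (1x final) initiates a 30-45 min dark reaction; luciferase detection reagent follows before luminescence reading.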

A short description of assay [7]: qHTS Counterscreen for compound interference against the NCATS DSHEA and TCM libraries (AID 1919978).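 Also: compounds preincubated with 1 µM D-luciferin or buffer before detection reagent; % of control where 0% means no effect.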 The conditions noted are these: firefly luciferase detection reagent interference, luminescence. The gist of the method: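 Luminescence counterscreen for detection-kit interference: compounds at 19.5 nM–39.8 uM final, 15 min RT with 1 uM D-luciferin or buffer only; detection reagent added, 30 min RT, then read.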

Assay [8] can be described thus: Dual reporter qHTS for agonist of Pregnane X Receptor (hPXR) against the NCATS DSHEA and TCM libraries: Fluorescence readout (AID 1920058). Also: 0% is about no effect. The conditions noted are these: PXR dual reporter cells; series mostly up to 40 µM. The gist of the method: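 Cells were plated at 2000 per well and allowed to attach for 5 h. Test substances were pinned in and incubated roughly 24 h. CellTiter-Fluor was then added and fluorescence measured after 1 h.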

For assay [9], the target named is Nuclear receptor subfamily 1 group I member 2 (Homo sapiens) (UniProt O75469). As to the kind of experiment: Dual reporter qHTS for agonist of Pregnane X Receptor (hPXR) against the NCATS DSHEA and TCM libraries: Luminescence readout (AID 1920059). Also: 0% is about no effect. The conditions noted are these: hPXR dual reporter cells, luciferase luminescence agonist; series mostly up to 40 µM. The gist of the method: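 hPXR-Luc HepG2 cells, 2000/well in 5% charcoal-stripped FBS medium, attached 5 h, then exposed 24 h at 37C to compounds. Viability by CellTiter-Fluor, then luciferase luminescence with ONE-Glo.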

Assay [10] has the same target. The assay can be described thus: Dual reporter qHTS for antagonist of Pregnane X Receptor (hPXR) against the NCATS DSHEA and TCM libraries: Luminescence Readout (AID 1920060).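 Also: HepG2 cells carrying hPXR luciferase reporter stimulated with rifampicin at 2 µM; 0% is about no effect.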 The conditions noted are these: hPXR dual reporter cells, luciferase luminescence, antagonist mode; series mostly up to 40 µM. The method in brief: (§2)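 HepG2 hPXR-Luc, 2000 cells/well, charcoal-stripped FBS medium; 5 h attach; RIF 2 uM final; 24 h 37C/5% CO2; CellTiter-Fluor 1 h, fluor 405/540; ONE-Glo 30 min RT, lum.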

The nature of assay [11]: Dual reporter qHTS for antagonist of Pregnane X Receptor (hPXR) against the NCATS DSHEA and TCM libraries: Fluorescence Readout (AID 1920061). Also: 0% is about no effect. The conditions noted are these: PXR dual reporter cells, antagonist mode; series mostly up to 40 µM. The gist of the method:
as §2

Where [12] appears, read: measured here: PEO1 parental Z-AUC.

Inconclusive results are not listed. Calls of active or inactive are those of the source. Unless noted, calls follow the shape of the dose curve; as a rule, active = well fitted curve in the direction sought with a large enough effect; inconclusive = small, poorly fitted or top-dose-only effect, or another doubt; inactive = no such curve, though single readings can be large; an effect the other way counts as inactive or inconclusive.

Chain of Nuclear receptor subfamily 1 group I member 2 (Homo sapiens) (O75469 whole entry, looked up): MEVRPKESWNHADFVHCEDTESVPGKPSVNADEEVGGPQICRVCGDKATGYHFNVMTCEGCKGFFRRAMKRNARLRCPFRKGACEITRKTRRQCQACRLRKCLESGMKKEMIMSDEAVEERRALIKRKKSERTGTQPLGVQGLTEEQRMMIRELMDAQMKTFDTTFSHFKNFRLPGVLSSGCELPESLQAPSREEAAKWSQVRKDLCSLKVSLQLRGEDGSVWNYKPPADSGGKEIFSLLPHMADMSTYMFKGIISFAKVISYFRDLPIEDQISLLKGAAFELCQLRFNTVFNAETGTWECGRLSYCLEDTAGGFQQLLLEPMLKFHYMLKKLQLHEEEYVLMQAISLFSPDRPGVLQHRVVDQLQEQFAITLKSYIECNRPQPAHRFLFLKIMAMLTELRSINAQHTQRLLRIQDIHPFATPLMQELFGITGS
Chain of Cytochrome P450 2C19 (Homo sapiens) (P33261 whole entry, looked up): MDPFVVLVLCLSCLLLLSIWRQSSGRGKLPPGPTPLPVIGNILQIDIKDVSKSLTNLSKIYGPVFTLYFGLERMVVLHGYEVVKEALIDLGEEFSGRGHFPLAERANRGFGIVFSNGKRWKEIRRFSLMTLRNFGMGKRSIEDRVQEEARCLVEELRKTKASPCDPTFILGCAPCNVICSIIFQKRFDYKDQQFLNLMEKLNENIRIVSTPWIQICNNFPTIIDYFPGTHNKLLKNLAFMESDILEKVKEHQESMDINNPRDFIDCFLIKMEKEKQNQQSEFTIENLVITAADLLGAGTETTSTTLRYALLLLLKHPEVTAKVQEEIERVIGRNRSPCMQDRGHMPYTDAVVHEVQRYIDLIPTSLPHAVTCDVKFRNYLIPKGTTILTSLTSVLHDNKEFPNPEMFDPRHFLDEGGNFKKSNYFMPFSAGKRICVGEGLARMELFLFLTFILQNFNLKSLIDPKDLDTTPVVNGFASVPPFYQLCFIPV
Chain of Cytochrome P450 2D6 (Homo sapiens) (P10635 whole entry, looked up): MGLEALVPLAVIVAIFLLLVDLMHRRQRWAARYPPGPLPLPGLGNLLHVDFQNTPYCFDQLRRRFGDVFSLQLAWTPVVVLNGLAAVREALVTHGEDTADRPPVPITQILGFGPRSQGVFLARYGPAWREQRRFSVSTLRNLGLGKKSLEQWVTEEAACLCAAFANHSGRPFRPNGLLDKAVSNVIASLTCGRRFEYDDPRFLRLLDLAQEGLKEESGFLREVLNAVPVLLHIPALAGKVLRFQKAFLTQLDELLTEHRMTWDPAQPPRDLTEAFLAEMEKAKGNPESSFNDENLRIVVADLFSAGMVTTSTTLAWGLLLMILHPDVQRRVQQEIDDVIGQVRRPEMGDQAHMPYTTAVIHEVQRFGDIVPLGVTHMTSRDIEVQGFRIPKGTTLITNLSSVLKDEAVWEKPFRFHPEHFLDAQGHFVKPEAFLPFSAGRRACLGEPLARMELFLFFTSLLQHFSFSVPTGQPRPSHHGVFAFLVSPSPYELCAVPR
Chain of Cytochrome P450 1A2 (Homo sapiens) (P05177 whole entry, looked up): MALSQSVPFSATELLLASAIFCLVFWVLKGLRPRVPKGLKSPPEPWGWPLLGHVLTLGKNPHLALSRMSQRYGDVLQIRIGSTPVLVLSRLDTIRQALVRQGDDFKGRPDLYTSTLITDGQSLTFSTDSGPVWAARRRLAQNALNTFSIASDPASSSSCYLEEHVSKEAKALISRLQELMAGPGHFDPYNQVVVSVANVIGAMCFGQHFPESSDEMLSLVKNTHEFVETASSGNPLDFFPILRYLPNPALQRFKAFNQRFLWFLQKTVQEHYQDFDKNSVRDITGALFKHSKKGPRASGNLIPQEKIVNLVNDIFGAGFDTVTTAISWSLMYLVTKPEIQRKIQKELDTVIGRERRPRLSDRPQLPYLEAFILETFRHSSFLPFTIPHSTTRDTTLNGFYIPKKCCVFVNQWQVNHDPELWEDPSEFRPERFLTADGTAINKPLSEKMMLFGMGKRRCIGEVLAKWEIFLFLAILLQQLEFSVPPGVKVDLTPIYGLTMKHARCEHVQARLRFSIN
Chain of Cytochrome P450 2C9 (Homo sapiens) (P11712 whole entry, looked up, canonical isoform): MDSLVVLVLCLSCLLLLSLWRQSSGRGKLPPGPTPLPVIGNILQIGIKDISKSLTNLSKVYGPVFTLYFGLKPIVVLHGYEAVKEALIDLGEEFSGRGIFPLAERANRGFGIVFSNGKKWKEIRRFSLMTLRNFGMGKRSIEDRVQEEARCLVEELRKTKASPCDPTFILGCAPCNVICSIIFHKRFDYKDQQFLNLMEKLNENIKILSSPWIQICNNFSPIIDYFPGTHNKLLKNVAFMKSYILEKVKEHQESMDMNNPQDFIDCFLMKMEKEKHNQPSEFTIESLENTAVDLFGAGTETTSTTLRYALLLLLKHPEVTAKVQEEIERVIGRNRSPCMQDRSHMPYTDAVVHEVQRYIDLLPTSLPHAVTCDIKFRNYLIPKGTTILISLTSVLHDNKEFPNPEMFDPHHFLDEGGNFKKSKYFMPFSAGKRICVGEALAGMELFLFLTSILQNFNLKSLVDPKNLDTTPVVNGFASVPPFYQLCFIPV

On to `C[C@@H](c1ccc2nccn2c1)n1nnc2ncc(-c3cnn(C)c3)nc21`, for which the Z-AUC is -0.155 (inactive) in assay [1], -0.0646 in assay [1] (setting [12]) and -0.199 in assay [1] (measured here: PEO4 Z-AUC).
For `CN[C@H]1CC[C@@H](c2ccc(Cl)c(Cl)c2)c2ccccc21`, the Z-AUC was 0.0758 (inactive) in [1], 0.141 in [1] (setting [12]) and -0.265 in assay [1] (measured here: PEO4 Z-AUC).
As to `CN1C(=O)c2sccc2N(C)c2nc(Nc3ccc(S(N)(=O)=O)cc3)ncc21`, the Z-AUC is -1.71 (inactive) in [1], -0.96 in [1] (setting [12]) and -1.18 in assay [1] (measured here: PEO4 Z-AUC).
As for `CCCCCCCCCC(=O)O`, the outcome in assay [2], in [5], in assay [8], in [9], in [10] and in assay [11] was inactive. Besides, the Potency result in assay [3], in assay [4] and in assay [6] was “inactive” throughout. The max response in assay [7] was -0.481% (inactive).
On to `Cc1nnc(C[C@@H]2C=C(c3ccc(Cl)cc3)c3ccccc3-n3c(C)nnc32)o1`, for which the Z-AUC in assay [1] is 0.965 (inactive); in assay [1] (setting [12]), 0.533; in [1] (measured here: PEO4 Z-AUC) it was 0.589.
`CCNC(=O)C#Cc1ccc2c(C(=Nc3ccc(CN(C)C)cc3)c3ccccc3)c(O)[nH]c2c1`: the Potency in assay [1] was 0.535 µM (active). For the same compound, the figures for the Z-AUC in assay [1] (setting [12]) and in assay [1] (measured here: PEO4 Z-AUC) were -2.66 and -2.58, respectively.
As for `CN1CC[C@@H](c2c(O)cc(O)c3c(=O)cc(-c4ccc(C(F)(F)F)cc4Cl)oc23)[C@@H]1CO`, the Z-AUC in [1] is -0.123 (inactive); in assay [1] (setting [12]), 0.298; in [1] (measured here: PEO4 Z-AUC), 0.604.
`O=C(NCC(=O)N1CCCC1)Nc1ccc2cnccc2c1`: the results for the Z-AUC in assay [1], in assay [1] (setting [12]) and in assay [1] (measured here: PEO4 Z-AUC) were -0.618 (inactive), -0.349 and -1.01, respectively.
Turning to `CCn1c(=O)c(-c2ccc(Cl)cc2Cl)cc2cnc(Nc3ccc(N4CCNCC4)c(F)c3)nc21`, the Z-AUC in [1] is -0.749 (inactive); in assay [1] (setting [12]), -0.47; in assay [1] (measured here: PEO4 Z-AUC) it was -0.502.
On to `COC(=O)Nc1cc(Nc2cc(NC3CC3)c3ncc(C#N)n3n2)c(Cl)c(N2CCN(C)CC2)c1`, for which the Z-AUC in [1] was -1.26 (inactive); in assay [1] (setting [12]) it was -0.992; in assay [1] (measured here: PEO4 Z-AUC), -1.22.
Turning to `Cc1ccc(C(=O)Nc2ccc(CN3CCN(C)CC3)c(C(F)(F)F)c2)cc1C#Cc1cnc2[nH]ncc2c1`, the Z-AUC in [1] is -1.39 (inactive); in assay [1] (setting [12]), -0.429; in assay [1] (measured here: PEO4 Z-AUC), -0.168.
